Reference: PubChem BioAssay AID463190 (Sanford-Burnham Center for Chemical Genomics, 2010)
Screen size: about 330,000 compounds; about 7,300 (2.2%) were called active.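 How the source made its calls: active means inhibition of at least 40%; inactive means the rest.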 The list comes from a sample in which actives are over-represented; it also holds similar structures and randomly drawn compounds.

Assay: growth inhibition of tim10-1 ts yeast – luminescence, uHTS, primary screen (AID 463190);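 further: mutant grown at 25 °C; 0% = DMSO wells with yeast and 100% = wells holding no yeast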
Conditions: S. cerevisiae tim10-1 ts strain growth, BacTiter-Glo, 24 h; at 20 µM; stronger effect = higher value

inhibition, active:
Cc1ccc(SC(CC(=O)c2ccc(C(C)(C)C)cc2)C(=O)O)cc1 (stereo unspecified) 40.7%
Cc1ccc(NC(=O)CCOc2ccccc2)cc1S(=O)(=O)Nc1ccccc1Cl 43.7%
CC1=C/C(=N\OS(=O)(=O)c2ccccc2)C=CC1=O 76.6%
CCOC(=O)C1Cn2c(nc3c(c2=O)C(C)(CC)Cc2ccccc2-3)S1 (stereo unspecified) 40.7%
Cc1ccccc1OCC(=O)Nc1ccc(N2CCN(C(=O)C(C)C)CC2)c(Cl)c1 63.3%
O=C(O/N=C(/c1ccccc1)c1ccncc1)c1ccccc1[N+](=O)[O-] 41.3%
O=[N+]([O-])c1ccc2oc(-c3cccc(O)c3)nc2c1 45.7%
COC(=O)CSc1snnc1-c1ccc(Cl)c(Cl)c1 47.3%
COc1ccc(C(=O)OCC(=O)c2cc(C)n(CC3CCCO3)c2C)cc1[N+](=O)[O-] (stereo unspecified) 44.5%
O=C1OC(/C=C/c2ccccc2)=NC/1=C/c1ccco1 45.5%
Cc1ccc(Oc2nc(-c3ccccn3)nc3ccccc23)cc1 44.9%
COC(=O)CCc1sc(Nc2ccc(Br)cc2)nc1-c1ccc(OC)cc1 46.4%
Cc1nn(Cc2ccc(Cl)c(Cl)c2)c(C)c1NC(=O)c1cc(C2CC2)on1 57%
CCc1ccc2oc(-c3ccc(N)cc3)nc2c1 41.3%
COc1ccc(C(=O)NC(=S)NNC(=O)c2c(-c3ccccc3)noc2C)cc1 41.5%
O=C(NC(Nc1nc2ccc([N+](=O)[O-])cc2s1)(C(F)(F)F)C(F)(F)F)c1ccccc1 85.4%
COc1ccc(C(=O)Nc2ccccc2C(=O)N/N=C/c2ccccc2OC)cc1 66.7%
Nc1ccccc1Sc1ccc(C(F)(F)F)cc1[N+](=O)[O-] 40.4%

inhibition, inactive:
COc1cc(/C=C/C2=CC(C)(C)NC(=S)N2)cc(OC)c1OC 16.4%
CCOc1ccc(NC(=O)[C@H](C)NC(=O)C2CC(=O)N(c3ccc(OC)cc3)C2)cc1 (stereo partly specified) -6.36%
O=C1c2ccccc2C(=O)c2c1cccc2N1CCN(CCO)CC1 15.9%
Cc1cc(CNCc2c(C(=O)N(C)Cc3ccccc3)nc3ccccn23)nn1C 10.5%
COc1ccc(C(=O)C2CCCN(C(=O)c3ccc(OC)o3)C2)c(C)c1 (stereo unspecified) 20.5%
CCC1CCCCN1C(=O)CSc1nc2c(c(=O)n(C)c(=O)n2C)n1C (stereo unspecified) 0.551%
C[C@@H](C(=O)N1CCNCC1)n1cc(CCC(=O)O)nn1 -7.39%
CCO[C@H]1OC(C(=O)N2CCN(Cc3ccccc3)CC2)=C[C@@H](c2cn(C(C)=O)c3ccccc23)[C@@H]1CCCO 15%
O=C(O)C1C2C=CC(C2)C1C(=O)NCc1ccccc1 (stereo unspecified) -21.1%
CCCN=C1N(C)C[C@@H]2[C@@H]3C(=O)N(Cc4ccccc4)C(=O)[C@@H]3[C@](C)(C(=O)OC)N12 0.857%
O=C(Nc1ccon1)c1nc[nH]c1C(=O)NCc1ccccc1 7.98%
COc1ccc(OCC(=O)NNC(=O)C2CCC2)cc1 -8.95%
COc1cc2c(cc1OC)C(C(=O)Nc1cc(C)c(OC)c(C)c1)CC(=O)N2 (stereo unspecified) -5.96%
Cc1ccsc1-c1cc(C(=O)O)c2c(ccc3ccccc32)n1 -20.7%
Cc1ccc(NC(=S)Nc2ncccc2C)c(C)c1 36.8%
CCOc1cccc(=O)c2c(C)n(CC3CCCO3)c(C)c12 (stereo unspecified) 1.25%
Cc1ccc(C2=NN(C(=O)COc3ncnc4ccccc34)C(c3ccco3)C2)cc1 (stereo unspecified) -2.47%
FC(F)(F)c1ccc(CN2C[C@@H]3C(c4ccccc4)C4(c5ccccc5)CC3(C4)[C@H]2c2ccccc2)cc1 (stereo partly specified) 28.9%
CCN(CC)Cc1csc2ccc(Br)cc12 7.29%
CC(Oc1cccc(NC(=O)c2cccs2)c1)C(=O)c1ccccc1 (stereo unspecified) 27.6%
COc1cccc(CNc2nc(C(F)(F)F)nc3ccccc23)c1 39.2%
Cn1c(-c2sc3cc(C(F)(F)F)cnc3c2-c2ccccc2)n[nH]c1=S 18.5%
Cc1nc(-c2ccc([N+](=O)[O-])cc2)c(-c2ccccc2)o1 14.6%
Cc1ccccc1NC(=O)NCC1CCN(Cc2cccc(Cl)c2)CC1 4.31%
CN(C(=O)CC1C(=O)NCCN1Cc1ccc2ccccc2c1)C1CCOCC1 (stereo unspecified) 29.6%
Cc1cc(C(C)(C)C)n2nc(C)c(-c3ccccc3)c2n1 8.46%
O=Cc1ccc(OCc2cn3ccccc3n2)cc1 -8%
O=S(=O)(Nc1ccc2[nH]ncc2c1)c1ccccc1Cl 6%
O=C(CSc1nnc(-c2cccs2)n1Cc1ccco1)c1ccc2c(c1)OCO2 -3.98%
CC(=O)Cc1nsc(NC(=O)c2ccc(Cl)cc2Cl)n1 36.5%
Cc1nn(Cc2ccc(F)cc2)c(C)c1NC(=O)c1cccnc1Cl -0.56%
Cc1cccc(NC(=S)NC23CN4CN(CN(C4)C2)C3)c1 10%
CCN(CC)CCN(C(=O)c1cccc([N+](=O)[O-])c1)c1nc2ccc(OC)cc2s1 12.5%
O=C(N/N=C/c1ccc([N+](=O)[O-])cc1)C(=O)N1CCCC1 17.3%
O=c1[nH]c2ccccc2s1 8.84%
CCC(C)c1ccccc1NC(=O)CN(C)CC(=O)Nc1ccccc1SC (stereo unspecified) 11.9%
Cc1ccc([N+](=O)[O-])cc1S(=O)(=O)N1CCCN(C)CC1 -9.68%
COc1c(C)c2c(c(O)c1C/C=C(\C)CCC(=O)O)C(=O)OC2 4.45%
O=C(CCCN=C1NS(=O)(=O)c2ccccc21)OCC(=O)c1ccc(F)c(F)c1 11.8%
Cc1cccc(Nc2nc(-c3ccccc3)cs2)n1 -40.5%
Cc1ccc(NNC(=O)c2c(F)cccc2Cl)cc1Cl 14%
O=S(=O)(/N=C(/Nc1ccccn1)c1ccccc1)c1ccc(Cl)cc1 20.8%
O=C(/C=C/c1c(F)cccc1Cl)Nc1nn[nH]n1 10.7%
COc1ccccc1N(CCOc1ccccc1)S(=O)(=O)c1ccccc1 7.59%
COc1ccc(CN(C)C(C)C(=O)NC2CCCc3ccccc32)cc1 (stereo unspecified) 23.2%
COc1ccc(-c2oc3ncnc(NCCCO)c3c2-c2ccc(OC)cc2)cc1 9.86%
COc1ccc(S(=O)(=O)c2c[nH]c(=S)[nH]c2=O)cc1Cl -8.62%
CCCn1nnc2sc3c(c2c1=O)CCC(C)C3 (stereo unspecified) 9.67%
Cc1cc(C)n(C(=O)c2ccc(S(=O)(=O)N3CCCC3)cc2)n1 17.6%
CC(C(=O)O)n1cnc2sc3c(c2c1=O)CCCC3 (stereo unspecified) 2.4%
N/C(=N\OC(=O)CCc1ccccc1)c1cccnc1 21.7%
COc1ccc(/C=C2\SC(=S)N(CCC(=O)Nc3cccc(C(=O)O)c3)C2=O)cc1OC 21.8%
CCOC(=O)C1CCN(C(=O)C2CCCN(S(=O)(=O)c3ccc(OC)c(Cl)c3)C2)CC1 (stereo unspecified) -9.18%
COc1ccc(/C=C2/C(=O)N(c3ccccc3)N=C2C)c(OC)c1 28.4%
Cc1ccc(C(C)C)cc1OCC(=O)Nc1ccccc1N1CCCC1 -15.9%
Cc1cccc(C(=O)OC(C)C(=O)NC2CCCc3ccccc32)c1O (stereo unspecified) 14.7%
COc1ccc(NC(=O)C2C3CCC(O3)C2C(=O)O)cc1OC (stereo unspecified) -1.54%
O=C(Nc1nnc(CCN2CCCCC2)s1)c1cccc(Cl)c1 -12.8%
CCN(CC)S(=O)(=O)c1cc(C(=O)Nc2cc(S(=O)(=O)N3CCOCC3)ccc2N2CCCC2)ccc1F 3.43%
COc1ccc(-n2c(=S)[nH]c3sc4c(c3c2=O)CCc2ccccc2-4)cc1 6.58%
COc1ccc(NC(=O)NCCN2CCN(c3ccc(C)cc3)CC2)c(Cl)c1 -2.17%
COC(=O)c1c(-c2cccs2)csc1NC(=O)CSc1ncnc2sc(C)c(C)c12 17.6%
Cc1ccccc1OCC(=O)Nc1ccc2c(c1)ncn2C 5.78%
Cc1ccc(NCc2n[nH]c(=S)n2-c2ccccc2)cc1Cl 23%
CC(=O)N/C(=C\c1ccccc1)C(=O)OC(C)C(=O)N(C)c1ccccc1 (stereo unspecified) 4.65%
COc1ccc(-c2nnc(SCC(=O)c3ccco3)n2-c2ccccc2)cc1 23.4%
CCOCCn1c(-c2ccccc2)nc2ccccc21 -13.4%
Cc1ccc(SC(C)C(=O)NCc2ccc(F)cc2)cc1 (stereo unspecified) 9.06%
Cc1ccccc1OCC(=O)Nc1ccc(S(=O)(=O)N2CCOCC2)cc1 37.4%
O=S(=O)(Nc1ccc2nc(N3CCOCC3)sc2c1)c1ccccc1 3.87%
O=C1c2ccccc2C(=O)c2c1cccc2N1CCN(C/C=C/c2ccccc2)CC1 23.3%
O=C(N/N=C/c1cccc(Br)c1)c1ccc(N2CCCC2=O)cc1 -37.8%
Cc1onc(C(=O)NCc2ccc(F)cc2)c1[N+](=O)[O-] 5.1%
N/C(=N\S(=O)(=O)c1cc(C(F)(F)F)cc(C(F)(F)F)c1)c1cccs1 5.1%
CSCC[C@H](NC(=O)NC1CCCC1)C(=O)O 3.78%
Cc1ccc(S(=O)(=O)/N=C(/Nc2ccccn2)c2ccc(Cl)cc2)cc1 19.5%
COC(=O)c1ccc(S(=O)(=O)N2CCc3ccccc3C2)cc1 -7.78%
CN(CC(=O)O)C(=O)c1ccccc1 -0.243%
